# In paper PMC5540273 (PLoS ONE, 2017):
# Where two headings read alike, the source gives them in different places.
# Key:
# RIOK1 = settings: concentration: 1 μM, replicates: in singlicate; n = 1
# RIOK2 = settings: concentration: 1 μM, replicates: in singlicate; n = 1
# RIOK3 = settings: concentration: 1 μM, replicates: in singlicate; n = 1
# RIPK1 = settings: concentration: 1 μM, replicates: in singlicate; n = 1
# RIPK2 = settings: concentration: 1 μM, replicates: in singlicate; n = 1
# RIPK4 = settings: concentration: 1 μM, replicates: in singlicate; n = 1
# RIPK5 = settings: concentration: 1 μM, replicates: in singlicate; n = 1
# ROCK1 = settings: concentration: 1 μM, replicates: in singlicate; n = 1
# ROCK2 = settings: n = 1
# ROS1 = settings: concentration: 1 μM, replicates: in singlicate; n = 1
# [1] = concentration: 1 μM, replicates: in singlicate
# 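Also: KINOMEscan kinase panel screen.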
SMILES,%Inh (RIOK1) [%],%Inh (RIOK2) [%],%Inh (RIOK3) [%],%Inh (RIPK1) [%],%Inh (RIPK2) [%],%Inh (RIPK4) [%],%Inh (RIPK5) [%],%Inh (ROCK1) [%],%Inh (ROCK2; [1]) [%],%Inh (ROS1) [%],%Inh (ROCK2; 1 µM) [%]
Cn1cc(-c2ccc3c(c2)CCN3C(=O)Cc2cccc(Cl)c2)c2c(N)ncnc21 [GSK2606590],6,19,12,100,15,0,58,0,40,31,–
CCn1c(-c2nonc2N)nc2c(C#CC(C)(C)O)ncc(OCCCCN)c21.O=C(O)C(F)(F)F.O=C(O)C(F)(F)F [GSK507274],16,0,0,0,18,0,4,97.2,–,0,95.3
COC(=O)Nc1nc2cc(Oc3ccc(NC(=O)Nc4cc(C(F)(F)F)ccc4F)cn3)ccc2[nH]1.Cl.Cl [GW681170],0,0,14,41,58,0,0,51,46,27,–
Fc1ccc(-c2ncn(C3CCNCC3)c2-c2ccnc(Oc3ccc(-c4ccccc4)cc3)n2)cc1 [SB-245391],7,0,5,0,70,34,33,0,7,0,–
Cn1cc(-c2ccc3c(c2)CCN3C(=O)Cc2cccc(F)c2)c2c(N)ncnc21 [GSK2603358],7,0,0,99.7,34,5,62,9,64,21,–
CN(C)Cc1ccc(-c2ccc3c(Nc4ccc(Oc5ccccn5)cc4)ccnc3c2)o1 [GW567148],8,4,0,0,95.3,0,0,6,11,0,–
NCCCC(NC(=O)c1cc(Br)c(-c2ccnc3[nH]ccc23)s1)c1ccccc1.O=C(O)C(F)(F)F.O=C(O)C(F)(F)F (stereo not drawn) [GSK1287544],91.8,66,76,53,0,6,1,99.4,92.8,10,–
O=c1[nH]cc(-c2ccc(N3CCOCC3)cc2)c2sc(-c3cn[nH]c3)cc12 [GSK2276055],37,76,25,18,0,12,10,0,0,0,–
CC(=O)Nc1nc2cnc(Nc3cc(NC(=O)c4cccc(C5(C#N)CC5)c4Cl)ccc3C)nc2s1,15,5,3,2,0,0,15,5,0,0,–
COc1ccc(Nc2nccc(N3CCC(NC(=O)Nc4cccc(OC)c4)C3)n2)cc1 (stereo not drawn) [GSK1379742],34,4,25,0,0,0,0,0,2,13,–
CCCCc1nn2ncccc2c1-c1ccnc(Nc2ccc(N3CCN(C)CC3)cc2)n1 [GW684941],52,44,49,22,74,29,56,32,30,71,–
CSc1cccc2c(-c3ccncn3)c(-c3ccc(F)cc3)nn12 [GW514786],45,0,21,0,43,0,19,13,19,0,–
CC(C)(C)c1ccc2nccc(Nc3cccc(O)c3)c2c1 [GW856795],21,0,24,0,34,43,0,55,30,0,–
O=C(Nc1cccc(-c2nn3ccccc3c2-c2ccnc(Nc3cccc(F)c3)n2)c1)c1c(F)ccc(F)c1Cl [GSK357952],24,51,16,0,35,0,0,3,18,18,–
O=C(Nc1cccc(Oc2ccc3nc(NC(=O)C4CC4)cn3n2)c1)c1ccccc1C(F)(F)F,64,0,76,15,11,0,0,0,0,0,–
